According to ChEMBL document CHEMBL1157539, “Thousands of chemical starting points for antimalarial lead identification” (Nature, 2010):

What was measured:
Assay type in all cases: functional
Plasmodium falciparum [1] = assay: GSK_TCMDC: Inhibition of Plasmodium falciparum 3D7 in whole red blood cells, using parasite LDH activity as an index of growth. Test compounds present at 2uM
Plasmodium falciparum [2] = assay: GSK_TCMDC: Inhibition of Plasmodium falciparum Dd2 in whole red blood cells, using parasite LDH activity as an index of growth. Test compounds present at 2uM
HepG2 = assay: GSK_TCMDC: Percent inhibition of human HepG2 cell line. Test compounds present at 10uM.

SMILES	Inhibition (Plasmodium falciparum [1]) [%]	Inhibition (Plasmodium falciparum [2]) [%]	Inhibition (HepG2) [%]
Cc1ccc(C2CCN(CCCCNC(=O)c3ccc(-c4ccc(C#N)cc4)cc3)CC2)c(O)c1	100	90	45
Fc1ccc2[nH]c(-c3ccc(-c4ccc(CN5CCN(c6cnccn6)CC5)cc4)s3)nc2c1.O=C(O)C(F)(F)F	99	98	45
O=[N+]([O-])c1cccc(C=NNc2nc(=Nc3ccccc3)[nH]c(=Nc3ccccc3)[nH]2)c1	99	55	10
COc1cc(-c2ccc(-c3cnc(N)nc3OC)[nH]2)cc(OC)c1OC	100	54	0
Cl.NC1(C(=O)O)Cc2ccc(Cl)cc2C1 (stereo not given)	93	1	0
N=C(/N=C(/NCCCCCCN/C(=N\C(=N)Nc1ccc(Cl)cc1)N1CCOCC1)N1CCOCC1)Nc1ccc(Cl)cc1	93	91	0
Cl.O=C(N[C@@H](Cc1cc(F)cc(F)c1)[C@H](O)CNCc1cccc(C(F)(F)F)c1)c1cc(C2CCCC2)cc(N2CCCC2=O)c1	95	45	37
O=C(N[C@@H](CC1CCCCC1)C(=O)NCCc1ccc(Cl)c(Cl)c1)c1ccc(O)c(-c2ccc(Cl)c(Cl)c2)c1	100	99	0
Nc1nc(N)c2c(Cl)c(CNc3cccc(C(=O)O)c3)ccc2n1	93	97	69
O=C(N[C@H](Cc1ccc(Cl)cc1)C(=O)N1CCN(c2ccnc3cc(Cl)ccc23)CC1)[C@H]1Cc2ccccc2CN1.O=C(O)C(F)(F)F	85	41	16
CCCCCCCN1CC[C@@H](CCCc2ccnc3ccc(OCCCCNC(N)=O)cc23)[C@@H](CC)C1.O=C(O)C(=O)O	93	18	41
COc1ccc(C(=O)Nc2ccc(-c3nc4cc(C)ccc4[nH]3)cc2)cc1OC	100	38	70
CCCCCCC(C)c1cc(O)c2c(c1)OC(=O)CC2(CC)c1ccccn1.Cl (stereo not given)	100	0	15
COc1ccc2ncc(F)c(CCN3CC(O)C(CNCc4ccc5oc(=O)ccc5c4)C3)c2n1.Cl (stereo not given)	89	6	18
Br.CN(C)CCCOc1ccc(-c2csc(NC(=N)NCc3ccccc3)n2)cc1	100	97	57
O=[N+]([O-])c1ccc2nc(Nc3cccc(C(F)(F)F)c3)c(Nc3cccc(C(F)(F)F)c3)nc2c1	100	99	0
CCOc1ccccc1CNc1nccc(NCc2ccc(Cl)cc2Cl)n1	83	58	26
Cc1cccc2nc(-c3cccc(-c4ccc(CNCc5ccc(S(C)(=O)=O)cc5)cc4)c3)[nH]c12.O=C(O)C(F)(F)F	100	98	8
O=C(NCCCCN1CCC(c2ccc3c(c2OCCN2CCCC2)CCCC3)CC1)c1ccc(-c2ccc(C(F)(F)F)cc2)cc1	100	81	25
Cc1noc(C)c1-c1ccc2c(Nc3ccc(C#N)cc3)c(C(N)=O)cnc2c1	97	73	6

SMILES	Inhibition (Plasmodium falciparum [1]) [%]	Inhibition (Plasmodium falciparum [2]) [%]	Inhibition (HepG2) [%]
Cc1ccc2nc3sc(C(=O)NCCCN4CCC(N5CCCCC5)CC4)cc3cc2c1	100	71	11
CCN1CCc2nc3ccccc3c(C(=O)Nc3ccc(C#N)cc3)c2C1	99	72	24
O=C(/C=C/c1ccccc1Cl)NC1CCC(CN2CCC(c3c[nH]c4ccncc34)CC2)CC1 (stereo not given)	100	100	19
COc1ccc([N+](=O)[O-])cc1N(Cc1ccccc1-c1ccccc1)S(=O)(=O)c1ccc(C(F)(F)F)cc1[N+](=O)[O-]	88	92	2
FC(F)(F)Oc1ccc(Nc2cc(-c3ccncc3)nc(-c3cccnc3)n2)cc1	94	52	24
Cl.O=C(Nc1ccccc1Br)N[C@@H]1CCN(c2ccnc3ccccc23)C1	91	90	25
O=C(Nc1ccc2nc3n(c(=O)c2c1)CCCCC3)C(=O)N1CCN(c2ccc(F)cc2)CC1	93	86	10
CC1CN(c2cnn(Cc3cccc(NC(=O)Nc4ccc(F)cc4[N+](=O)[O-])c3)c(=O)c2Cl)CC(C)N1.O=C(O)C(F)(F)F (stereo not given)	91	13	7
COCn1ccc2c3c(N)nc(N)nc3ccc21	88	1	63
CCN(CC)C(=O)C1CCCN(c2cc(C)nc(Nc3ccc(Cl)cc3)n2)C1 (stereo not given)	94	64	13
CCN(CC)/C(=N/C(=N)Nc1ccc(Br)cc1)NCCCCCCN/C(=N\C(=N)Nc1ccc(Br)cc1)N(CC)CC	96	95	0
CO.Cc1nc(N)nc(N)c1OCc1cccc2c1ccc1ccccc12.Cl	95	16	54
Cc1[nH]c(CNCCCNc2cc(=O)c3ccccc3[nH]2)c(Br)c1Br	91	47	0
CC(=O)Nc1ccc(CN2CCc3ccc(NS(=O)(=O)c4cccc(OCc5ccc(Cl)cc5)c4)cc3CC2)s1	93	7	23
O=C(/C=C/c1ccc(Cl)c(Cl)c1)NCCCCCN1CCC(NC(=O)Nc2cccc(Cl)c2Cl)CC1	100	35	99
CC(C)(C)c1ccc(CNC(=O)/C=C/c2ccc(CNC3CCNCC3)cc2)cc1	96	21	6
O=C(/C=C/c1ccc(Cl)c(Cl)c1)NCCCCCN1CCC(NC(=O)Nc2cccc(C(F)(F)F)c2)CC1	100	11	61
COc1ccc(CC(=O)Nc2ccc(Nc3nc(C)cc(N4CCCC4)n3)cc2)cc1	100	65	56
CCCCc1cc(NCC)nc(Nc2ccc(F)cc2)n1	98	56	33
CCC[C@@H]([C@@H](CC1CCC(C)CC1)C(=O)N[C@@H](CCCCNC(=O)c1ccccn1)C(=O)Nc1nccs1)N(O)C=O (stereo not given in full)	100	79	25

SMILES	Inhibition (Plasmodium falciparum [1]) [%]	Inhibition (Plasmodium falciparum [2]) [%]	Inhibition (HepG2) [%]
N#Cc1ccc(C(=O)Nc2ccc(-c3cccc(CN4CCCC4)c3)cc2)cc1.O=C(O)C(F)(F)F	89	1	17
O=C(Nc1cccc(-c2cccc(-c3nc4cc(F)ccc4[nH]3)c2)c1)c1ccncc1	92	24	28
Fc1ccc2[nH]c(-c3cccc(-c4cccc(CNCCN5CCNCC5)c4)c3)nc2c1.O=C(O)C(F)(F)F	94	4	18
O=C(Nc1ccc(C(F)(F)F)cc1)c1ccc(S(=O)(=O)NC2CCN(CC3CCCCC3)C2)cc1.O=C(O)C(F)(F)F (stereo not given)	99	16	33
O=C(NC1CCCCC1)c1ccc(O)c(-c2cccc(C(F)(F)F)c2)c1	97	87	8
Cc1cc(N2CCN(C3CCCCC3)CC2)nc2cccc(O)c12	100	37	12
CN(C)CCn1cc(C(=O)c2cc(Cl)ccc2O)cc1-c1nc2ccccc2c(=O)[nH]1	99	87	16
COc1cc2ncnc(Nc3ccc4nc(-c5ccccc5)[nH]c4c3)c2cc1OC.Cl	92	32	15
CNCCNCc1ccc(-c2ccc(-c3nc4cc(F)ccc4[nH]3)s2)cc1.O=C(O)C(F)(F)F	99	55	22
O=C(O)C(F)(F)F.O=C1OC2(CCN(Cc3cccc(-c4ncc[nH]4)c3)CC2)CN1CCNCc1ccccc1	94	0	0
Cc1ccc(N2CCc3c(-c4cc5cccnc5nc4C)cc(C)nc32)c(Cl)c1.O=C(O)C(F)(F)F	96	90	0
CC1CCN(Cc2ccc(NC(=O)c3cc4ccc5cccnc5c4[nH]3)cc2)CC1	100	93	10
CCOc1ccc(C(C)NC(=O)c2ccc(OC)c(Br)c2)cc1OCC (stereo not given)	100	100	9
Cc1cccc2nc(-c3ccc(-c4ccc(CNCCCN5CCCC5=O)cc4)s3)[nH]c12.O=C(O)C(F)(F)F	100	43	17
CCN(CC)CCN(Cc1ccc(-c2ccc(C(F)(F)F)cc2)cc1)C(=O)CN1C(CCc2cccc(F)c2F)=NS(=O)(=O)c2ccccc21	100	49	36
O=c1cc(NCCCNCc2cc(C(F)(F)F)ccc2Cl)[nH]c2ccccc12	90	20	25
Br.N=C1N=C(N)NC2(CCCCC2)N1OCCOc1ccc(Cc2ccccc2)cc1	86	22	34
Cc1cc(CNCC(CCNc2cc(=O)c3ccccc3[nH]2)NCc2cc(Br)cc(Br)c2)oc1C (stereo not given)	98	85	4
O=C(Nc1ccc(CCNC2=NCCN2)cc1)Nc1ccc(CCNC2=NCCN2)cc1	90	66	6
COc1ccc2nccc([C@@H](O)CN3CCC(NC(=O)C(c4ccsc4)N4CCN(c5ccccc5)CC4)CC3)c2c1 (stereo not given in full)	95	17	24
